Assay outcomes as filed in PubChem BioAssay.
This is a sample that favours compounds with a hit; in the whole collection about 4% have one here.
HIF-2a block = blocks HIF-2a reporter activity; 786-0 RCC cells HIF-2a reporter, luciferase luminescence, overnight; inhibition, % at 18.8 µM; 360,000 compounds, 0.72% hits;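 active = inhibition of the luminescence signal of 40% or more relative to plate controls, in a single-dose primary screen at 18.75 µM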
TROY NFkB inh = TROY signaling inhibition | Q293 LMP1-TROYcd NF-kB luciferase reporter, 4 h | 360,000 compounds, 0.98% hits | AID 1347056 | inhibition, % at 10 µM;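 active = compounds whose plate-normalised and pattern-corrected inhibition of the luciferase reporter signal at the single screening dose is 50% or more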
KKLEB cytotox = reduces viability of KKLEB cystic fibrosis airway cells. KKLEB CF airway cells viability, ATPlite luminescence, overnight; active compounds read low; cells stimulated with P. aeruginosa culture filtrate. activity change (cytotoxicity), % at 5 µM. 360,000 compounds, 0.36% hits;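 active = corrected activity change at or below -50% at 5 µM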
TWEAK Fn14 block = blocks TWEAK-Fn14 interaction in a reporter cell assay; TWEAK-stimulated Fn14 reporter cells, luciferase luminescence, 8 h; inhibition, % at 10 µM; 360,000 compounds, 2% hits; AID 1159606; in the data active = inhibition above about 50%
CF NFkB block = inhibitors of cystic fibrosis induced NF-kB. AID 588850. inhibition, % at 5 µM. KKLEB NF-kB-GFP reporter, PAF-induced, GFP fluorescence overnight. 360,000 compounds, 0.86% hits;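 active = at least 50% inhibition at 5 µM, scaled per plate between neutral and stimulator controls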;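 note: PAF is a Pseudomonas aeruginosa culture filtrate used as stimulus; plate controls were PAF-stimulated DMSO wells for no effect and unstimulated DMSO wells for full effect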
Peg3 prom inh = inhibitors of Peg3 promoter; HeLa PEG-Prom luciferase reporter, luminescence, overnight; inhibition, % at 20 µM; 360,000 compounds, 1.7% hits; AID 588405;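 active = inhibition of at least 50% at 20 µM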
Active calls of the source: *; . = no result given.

SMILES	HIF-2a block	TROY NFkB inh	KKLEB cytotox	TWEAK Fn14 block	CF NFkB block	Peg3 prom inh
Clc1ccc(CNc2ncccn2)cc1	16	13	-18	72*	14	-7
COc1cc(OC)c(NC2=CC(=O)C(=O)c3ccccc32)cc1Cl	9	-4	-21	18	85*	4
COCCNC(=O)c1cccc(Nc2nc(-c3ccccc3)c3cc(Cl)ccc3n2)c1	2	32	-5	63*	5	53*
NS(=O)(=O)c1cccc(NC(=O)c2cc(=O)c3ccccc3o2)c1	-32	-7	4	3	-2	-35
Clc1ccc(OCc2nc(-c3ccccn3)no2)c(Br)c1	-56	24	-32	67*	-25	-161
COc1cccc2cc(C(=O)NCc3ccc(C)cc3)c(=O)oc12	12	-21	-8	5	0	-12
COc1ccc(CC(N)c2csc(Nc3cc(NCCCO)ncn3)n2)cc1 (configuration not stated)	16	-3	-3	-3	12	14
CN(C)CCNC(=O)/C(=C/c1ccc(-c2ccc(Cl)cc2Cl)o1)NC(=O)c1ccccc1	13	-16	-27	-82	27	111*
Cc1cc(C)n(CCNC(=O)c2cc(COc3ccc4ncccc4c3)on2)n1	-9	13	-1	9	7	1
O=C(CCCN1C(=O)/C(=C/c2cccs2)SC1=S)Nc1cccc(O)c1	14	21	-4	25	-1	61*
C[C@@H]1CN([C@@H](C)CO)S(=O)(=O)c2ccc(Br)cc2O[C@H]1CN(C)C(=O)Nc1ccc(C(F)(F)F)cc1	-13	-4	-25	8	-13	53*
Cc1ncc(CO)c(/C=N/NC(=S)Nc2ccc(F)cc2)c1O	13	-8	-1	-3	7	18
CCOc1ccccc1CNS(=O)(=O)c1cnc[nH]1	7	-4	8	5	-3	-14
C#Cc1cccc(Nc2nc(NCCOC)nc3ccsc23)c1	22	18	-9	36	19	19
COc1ccccc1C1c2ccc3ccccc3c2Oc2ncn(CCN(C)C)c(=N)c21 (configuration not stated)	-2	-6	-14	-8	24	103*
OCC1(Cc2ccccc2)CCN(Cc2cnn(-c3ccccc3F)c2)CC1	-10	15	10	8	-9	-3
c1ccc(-c2cnc(-c3ccccc3)nc2)cc1	-298	1	-16	67*	-8	-135
Cc1ccc(NC(=O)CSCc2c(C)noc2C)cc1C	2	-26	6	-6	-13	7
O=C(c1cccc(C(F)(F)F)c1)N1CCOc2ccccc21	6	1	5	3	4	-4
O=c1c2ccc(Cl)cc2nc(-c2cccc(C(F)(F)F)c2)n1O	26	30	-5	0	7	52*
COc1ccc(C=CC(=O)c2ccc(OCc3ccccc3)c(OC)c2)cc1OC	7	-20	2	-12	-22	30
Cc1csc2c(N3CCN(C(=O)Nc4ccc(Cl)c(Cl)c4)CC3)ncnc12	16	63*	-10	16	-9	6
CC1=NN(c2nc(N)nc(/C(C#N)=C/c3ccc([N+](=O)[O-])o3)n2)C(C)(C)C1	2	-1	-69*	71*	-6	102*
CCOC(=O)NC(=O)/C(C=Nc1ccc(Cl)c(Cl)c1Cl)=C(\C)O	13	12	3	-26	4	-23
Nc1ccc(-c2nnn(Cc3ccccc3)n2)cc1	-149	-38	6	65*	-29	-116
SMILES	HIF-2a block	TROY NFkB inh	KKLEB cytotox	TWEAK Fn14 block	CF NFkB block	Peg3 prom inh
CC(C)n1cnc2cc(NCc3nc4ccccc4n3C)ccc21	-166	67*	-28	60*	-3	-187
COCCCN=Cc1c(-c2ccccc2)[nH]n(-c2nc3ccccc3s2)c1=O	-80	-30	-13	-9	-42	-28
CC(C)c1ccc(NC(=S)Nc2cccc3ccccc23)cc1	-78	70*	20	53*	-4	-88
Cc1ccc(NC(=S)c2nc3ccccc3s2)cc1	-89	55*	-19	78*	-2	-99
COc1cc(/C=N/Nc2ccc3ccccc3c2)ccc1OC(=O)c1ccco1	-87	46	10	51*	5	-127
Nc1cccc(-c2nc3ccc(C(=O)c4ccccc4)cc3[nH]2)c1	-288	-27	-20	2	2	-248
CNC(=O)CC1C(=O)N(c2ccc(OC)cc2)C(=S)N1NC(=O)c1cccc(F)c1 (configuration not stated)	2	84*	-4	-7	6	69*
COc1cc(Br)c(/C=C/c2ccc3cccc(O)c3n2)cc1OC	-11	8	-3	-22	13	-47
CCCC(C(=O)NC(C)(C)C)N(Cc1ccc(F)cc1)C(=O)c1snc(C(N)=O)c1N (configuration not stated)	18	9	1	1	-3	97*
COc1ccccc1N1CCN(C(=O)c2cccc(N3C(=O)NC4CC3(C)Oc3c(OC)cccc34)c2)CC1 (configuration not stated)	1	18	13	4	1	14
COCCNC(=O)c1cc(-c2ccncc2)nc2ccc(S(=O)(=O)N3CCOCC3)cc12	10	64*	-8	8	6	12
Cc1cc(C)c(C)c(OC(=O)c2sc(Cl)nc2C)c1	8	-29	-39	41	8	90*
CC(=O)Nc1ccc(S(=O)(=O)N2CCC(C(=O)c3ccc(Cl)cc3)CC2)cc1	19	23	4	16	18	11
Cc1cc(=O)oc(C)c1C(=O)N1CCCc2ccccc21	10	12	1	97*	3	4
Nc1ncnc2c1ncn2[C@@H]1O[C@H](CCC(=O)NCc2ccccc2)[C@@H](O)[C@H]1O	4	2	9	-15	-19	-4
COc1cc(OC)cc(-c2cc3cc4c(cc3cn2)OCO4)c1	-222	-62	-38	21	42	-293
c1ccc(CSc2nnc(-c3cccnc3)o2)cc1	-174	.	4	-10	9	-179
Cc1ccc2nc(-c3cccc(Br)c3)c(Cc3ccccn3)n2c1	-244	-21	-4	4	-14	-273
CC(=O)c1ccc(NC(=O)c2onc(C)c2Cl)cc1	-131	-30	7	2	-5	-235
COc1ccc(N2CCN(C(CNC(C)=O)c3ccc4c(c3)OCO4)CC2)cc1 (configuration not stated)	11	1	2	1	9	0
Cc1cc(OCC(=O)Nc2ccc(S(=O)(=O)N3CCN(C)CC3)cc2)ccc1Br	-10	41	8	20	-4	14
